Source: PubChem BioAssay
Shown are actives, neighbours in structure and some others; about 3.8% of the full set was active somewhere.
697 NFkB inh – inhibitors of PMA/ionomycin-induced NF-kB reporter, 697 cells, primary screen, B-cell NF-kB inhibitor project, cell-based, luminescence, uHTS. 697 B-cell NF-kB luciferase reporter, 16 h. inhibition, % at 4 µM. 0.33% of 330,000 active. AID 435022, 2010; in the data active = inhibition above about 35%
Jurkat NFkB inh – inhibitors of induced NF-kB luciferase reporter, primary screen, TCR NF-kB activation inhibitor project, cell-based, luminescence, uHTS; Jurkat, PMA/ionomycin-induced NF-kB luciferase reporter; inhibition, % at 4 µM; 0.53% of 330,000 active; in the data active = inhibition above about 50%
Beta apoptosis – inhibitors of cytokine-induced beta cell apoptosis, primary screen, luminescence; INS-1E cytokine-induced death, ATP luminescence, 48 h; percent of positive-control rescue, neutral wells zero; 0.8% of 300,000 active; protection from apoptosis, % (no concentration beside the values);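 active = Every replicate reaches about 75%, or at least half do and their mean reaches it too, limit read from the data; inconclusive = At least half of replicates reach the limit but their mean does not; inactive = Under half of replicates reach the limit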;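 note: higher means more ATP so stronger rescue from cytokine killing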
Mdm2-MdmX inh – inhibitors of human Mdm2-MdmX association, primary screen, cell-based, luminescence, split luciferase, SaOS-2, uHTS; SaOS-2 split-luciferase Mdm2/MdmX complementation; 3% of 330,000 active; AID 485346, 2010; inhibition, % at 8 µM; Protein Mdm4 (Homo sapiens) + E3 ubiquitin-protein ligase Mdm2 (Homo sapiens), …;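 active = inhibition of at least 50% at 8 µM in the primary screen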
Target sequence (O15151 whole entry, looked up): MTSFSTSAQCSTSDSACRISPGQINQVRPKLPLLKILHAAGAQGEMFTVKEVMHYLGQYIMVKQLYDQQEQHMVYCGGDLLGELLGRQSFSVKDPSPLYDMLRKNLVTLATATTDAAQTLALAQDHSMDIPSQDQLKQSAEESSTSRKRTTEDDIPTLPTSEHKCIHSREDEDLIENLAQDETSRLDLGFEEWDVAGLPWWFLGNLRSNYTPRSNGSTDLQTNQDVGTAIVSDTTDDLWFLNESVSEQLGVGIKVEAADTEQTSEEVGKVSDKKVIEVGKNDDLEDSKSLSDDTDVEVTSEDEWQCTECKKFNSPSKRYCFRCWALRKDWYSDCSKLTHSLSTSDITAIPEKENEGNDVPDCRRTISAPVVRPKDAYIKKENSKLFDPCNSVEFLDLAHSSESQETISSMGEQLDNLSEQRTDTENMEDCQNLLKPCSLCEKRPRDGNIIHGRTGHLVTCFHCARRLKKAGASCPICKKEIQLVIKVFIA
Target sequence (Q00987 whole entry, looked up): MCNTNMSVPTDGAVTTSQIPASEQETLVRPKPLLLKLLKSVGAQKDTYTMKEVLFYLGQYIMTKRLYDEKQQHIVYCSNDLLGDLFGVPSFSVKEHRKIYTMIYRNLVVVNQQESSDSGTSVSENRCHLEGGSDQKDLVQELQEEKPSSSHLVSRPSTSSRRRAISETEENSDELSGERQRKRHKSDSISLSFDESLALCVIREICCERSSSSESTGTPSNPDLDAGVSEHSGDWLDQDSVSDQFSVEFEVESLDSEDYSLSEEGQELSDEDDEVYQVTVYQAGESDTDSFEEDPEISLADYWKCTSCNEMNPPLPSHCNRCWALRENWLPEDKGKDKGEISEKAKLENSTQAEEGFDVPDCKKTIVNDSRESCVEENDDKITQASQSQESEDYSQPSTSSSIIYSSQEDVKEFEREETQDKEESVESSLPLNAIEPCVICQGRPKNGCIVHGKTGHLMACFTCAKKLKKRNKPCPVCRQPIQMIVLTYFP
A1 inh – caspase 3/7 activation in MEF A1-2A-BIM cells, primary screen, A1 inhibitor project, cell-based, luminescence, HTS; caspase activation, % (no concentration beside the values); 0.066% of 330,000 active; Caspase-Glo 3/7 luminescence, 3 h; percent of clofoctol response, vehicle zero;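 active = over half of replicate activation scores above 10%, or exactly half above 10 with the replicate mean above 10; inconclusive = replicate mean below 10 yet half the replicates above 10; inactive = over half of replicates below 10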
NTR1 agonist – agonists of human NTR1, primary screen, imaging, U2OS cells, beta-arrestin-GFP, high content; 0.17% of 330,000 active; Neurotensin receptor type 1 (Homo sapiens), P30989; AID 493036, 2011; activation, % at 20 µM; NTR1-U2OS beta-arrestin-GFP spot imaging, agonist mode;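 active = activation at or above 40% of the spot to cytoplasm intensity ratio, with at least 20 cells analyzed; inconclusive = wells under 20 cells, flagged as cytotoxic or low count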
Mdm2-MdmX conf – Mdm2-MdmX complex disruptors, retested hits, confirmation, luminescence, single concentration; inhibition, % at 8 µM; AID 489028, 2010; Mdm2-MdmX binding, luminescent assay; shares compounds with Mdm2-MdmX inh; 55% of 10,000 active; in the data active = inhibition above about 40%
Full FLuc ctr – full-length luciferase signal inhibition, confirmation, counter-screen for Mdm2/MdmX interaction inhibitor project, cell-based, single concentration, SaOS-2; AID 504607, 2011; inhibition, % at 8 µM; 77% of 6,200 active; SaOS-2 full-length luciferase counterscreen, luminescence; shares compounds with Mdm2-MdmX inh;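 active = mean inhibition at 8 µM reaching about 37%, which flags the compound as non-specific, limit read from the data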;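 note: p53-null SaOS-2 cells with luciferase driven by a doxycycline-inducible promoter; compound on cells about two nights before reading with doxycycline added after day one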
Each line names hits and unclear results; the compound was inactive in the other large screens (follow-up assays come after a bar, where shown).

COc1ccc(CCN2C(=O)c3[nH]nc(-c4ccccc4O)c3C2c2cccc(Cl)c2)cc1 (centres undefined)	Mdm2-MdmX inh 76.1 | Mdm2-MdmX conf 57.1 | Full FLuc ctr 74.4
CCc1nnc(N/N=C/c2ccc(N3CCC(C)CC3)c([N+](=O)[O-])c2)n1N	none
Cc1ccc2nc(-c3cc(-c4ccccc4)no3)cn2c1	Mdm2-MdmX inh 69.5 | Mdm2-MdmX conf inactive
O=C(NCC1CCCCC1)C1(CC2CC(c3cccc(Br)c3)=NO2)CCNCC1 (centres undefined)	Mdm2-MdmX inh 78.7 (no result: Beta apoptosis) | Mdm2-MdmX conf inactive
O=C(Nc1ccc(Cl)cc1)c1cc2c(cc1O)[nH]c1ccccc12	Mdm2-MdmX inh 97.3 | Mdm2-MdmX conf 92.7 | Full FLuc ctr 58.5
CCn1c(-c2ccc(C)cc2)nn(CC(=O)NCCc2ccccc2)c1=S	Beta apoptosis 126.6, Mdm2-MdmX inh 51.3 | Mdm2-MdmX conf 54.9 | Full FLuc ctr inactive
CC(C)n1cc(CN2CCCC(C(=O)Nc3cccc(-c4cc5ccccc5[nH]4)c3)C2)cn1 (centres undefined)	Mdm2-MdmX inh 78.4 | Mdm2-MdmX conf inactive
CC(=O)N/C(=N\c1nc(C)cc(C)n1)Nc1ccc2ccccc2c1	Mdm2-MdmX inh 73.8 | Mdm2-MdmX conf 71.9 | Full FLuc ctr 62.0
COc1ccccc1-c1nc(S(=O)(=O)c2ccccc2)c(N2CCOCC2)o1	none
Cc1ncc(CO)c(/C=N/NC(=O)c2cc3c(s2)CCCC3)c1O	Beta apoptosis 88, Mdm2-MdmX inh 58 | Mdm2-MdmX conf 42 | Full FLuc ctr 51
Cc1nc(Nc2cnc(/C=C/c3cc(C(=O)Nc4cccc(C(F)(F)F)c4)ccc3C)cn2)cc(N2CCNCC2)n1	Beta apoptosis 107, Mdm2-MdmX inh 90 | Mdm2-MdmX conf 52 | Full FLuc ctr 49
O=C1c2ccccc2NC(c2ccccc2O)N1O (centres undefined)	none
COC(=O)c1cc(S(=O)(=O)NCCCc2ccco2)c[nH]1	none
COCCN(C(=O)C1CCCC1)c1c(N)n(Cc2ccccc2)c(=O)[nH]c1=O	none
CC1(C)CC(=O)C2=C(C1)OC1=C(C(=O)CC(C)(C)C1)C2c1ccc(O)cc1O	Beta apoptosis 102, Mdm2-MdmX inh 100 | Mdm2-MdmX conf 83 | Full FLuc ctr 50
CCOC(=O)c1nn(-c2ccc(Br)cc2)cc1C(=O)c1cccc2ccccc12	Mdm2-MdmX inh 62.0 | Mdm2-MdmX conf inactive
NS(=O)(=O)c1ccc(-c2c(-c3ccccc3)sc3ccccc23)cc1	none
CCN(CC)S(=O)(=O)c1cc(NC(=O)Cn2ncc(Cl)c(Cl)c2=O)ccc1C	Mdm2-MdmX inh 100 | Mdm2-MdmX conf 100 | Full FLuc ctr 50
O=C(Nc1ccc(-c2ccccc2)cc1)c1ccccc1	none
CN(Cc1ccc(Cl)s1)C(=O)CCl	Mdm2-MdmX inh 54 | Mdm2-MdmX conf 41 | Full FLuc ctr 52
CCOC(=O)c1ccc(NC(=O)Nc2ccccn2)cc1	none
Cc1ccc(NS(=O)(=O)c2ccc(C)c(C(=O)NCC(c3ccccc3)N(C)C)c2)cc1 (centres undefined)	none
CN(C)C(=O)c1ccc(NC(=O)COC(=O)C2=COCCO2)cc1	none
COc1ccc(Cl)cc1NS(=O)(=O)c1cccc(C(=O)NCC(c2ccco2)N(C)C)c1 (centres undefined)	none
COc1ccccc1N1CCN(CCCNC(=O)C2CCCN(c3ncnc4c3nc3n4CCCCC3)C2)CC1 (centres undefined)	Mdm2-MdmX inh 50 | Mdm2-MdmX conf inactive
CC(=O)Nc1nc2cc3c(cc2s1)OCO3	none
O=C(NCc1ccccc1OC(F)(F)F)C1CCC(=O)N(C2CC2)C1 (centres undefined)	none
Cc1cc(N)c2cc(NC(=O)/C=C/c3ccccc3Cl)ccc2n1	Beta apoptosis 109, Mdm2-MdmX inh 100 | Mdm2-MdmX conf 100 | Full FLuc ctr 51
Cc1ccsc1C(=O)N1CC(=O)Nc2ccccc21	none
CCc1ccc(NC(=O)CSc2nnnn2C)cc1	none
O=C(c1ccccc1Cl)N1CCN(S(=O)(=O)N2CCCCC2)CC1	none
CC(NC(=O)N1CCN(c2ccccc2F)CC1)c1ccc(F)c(F)c1 (centres undefined)	none
Cc1cccnc1NC(=O)CSc1ccc2c(c1)OCCO2	none
COc1ccc(C(=O)c2ccccc2)c(O)c1	none
Cc1cc(C)n2nc(C(=O)OCC(=O)N3CC(C)CC(C)C3)nc2n1 (centres undefined)	none
O=C(NCc1ccccc1Cl)c1ccc2c(c1)OCO2	none
COc1cccc(-c2nc(CS(=O)(=O)CC(=O)NCCc3ccc(OC)cc3OC)c(C)o2)c1	none
Brc1ccc2ncnc(Nc3cccc4ccccc34)c2c1	Mdm2-MdmX inh 61 | Mdm2-MdmX conf 41 | Full FLuc ctr 53
O=S(=O)(c1cccc(F)c1)N1CCN(Cc2cc3c(cc2Br)OCCO3)CC1	none
CC(NC(=O)Nc1nnc(C(F)(F)F)s1)(C(F)(F)F)C(F)(F)F	Beta apoptosis 120, Mdm2-MdmX inh 95 | Mdm2-MdmX conf 59 | Full FLuc ctr inactive
CCc1ccn2cc(-c3cc(-c4ccccc4)no3)nc2c1	Mdm2-MdmX inh 65.7 | Mdm2-MdmX conf 67.0 | Full FLuc ctr 95.2
O=C(CCN1C(=O)/C(=C/c2ccc(Cl)cc2)SC1=S)NC1C=CS(=O)(=O)C1 (centres undefined)	Mdm2-MdmX inh 58.7 | Mdm2-MdmX conf inactive
Cc1ccc(NC(=O)CN(C)S(=O)(=O)c2cccs2)cc1C	none
COc1cc(OC)cc(C(=O)N/N=C(\C)CC(=O)Nc2ccccn2)c1	none
Cc1ccc(NC(=O)CN(C)C(=O)CSc2nc3ccccc3c(=O)n2CCO)cc1	none (no result: Beta apoptosis, A1 inh)
Cc1c(C(=O)OC2CCCC2C)[nH]c2c1C(=O)CCC2 (centres undefined)	none
CCOC(=O)c1c(C)sc2c1N(C(=O)CCl)c1cc(Cl)ccc1S2	Mdm2-MdmX inh 100 | Mdm2-MdmX conf 77 | Full FLuc ctr 47
